# Results published in PubChem BioAssay (NCATS).
# Where “and” joins values, the source holds several entries; their conditions need not be identical. Equal values may be shown once. Inconclusive results are not listed. Where a call stands in place of a potency, no number is given. Calls of active or inactive are those of the source. Unless noted, calls follow the shape of the dose curve; as a rule, active = well fitted curve in the direction sought with a large enough effect; inconclusive = small, poorly fitted or top-dose-only effect, or another doubt; inactive = no such curve, though single readings can be large; an effect the other way counts as inactive or inconclusive.
# How the values were obtained:
# [1] = qHTS profiling for inhibitors of Plasmodium falciparum proliferation (AID 504749); also: potency is read from the fitted curve at half-maximal effect; as to all read-outs here: nearly all actives have a fitted effect of over 60% in size; conditions: P. falciparum in erythrocytes, SYBR Green DNA, 72 h; for activity, negative = inhibition: at 28.7 µM (top of the series)
# How it was run: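 Infected RBCs, 0.3% parasitemia/2.5% Hct final; cpd 72 h, 37 C, 5% CO2; lysis buffer with saponin/triton/SYBR Green I, o/n RT dark; FI 485/535; norm. to artemisinin (0.29 uM) and DMSO.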
# [2] = Cell Viability - LYMP1-003 - Assay at 24 hr (AID 963); conditions: LYMP1-003 lymphoblastoid cell viability; series mostly up to 92.2 µM
# How it was run: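 Human lymphoblastoid LYMP1-003 cells, 2500/well, treated 24 h at 37 C in complete medium. Viability read as intracellular ATP by CellTiter-Glo luminescence after 30 min at room temperature; AC50 from Hill-equation fits of qHTS concentration-response.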
# [3] = Cell Viability - LYMP2-009 (AID 968); conditions: LYMP2-009 lymphoblastoid cell viability; series mostly up to 92.2 µM;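 also: cells exposed to compound for 24 h at 37 °C; nearly all actives have a fitted effect of over 55% in size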
# [4] = Cell Viability - LYMP2-008 (AID 980); conditions: LYMP2-008 lymphoblastoid cell viability, qHTS; series mostly up to 92.2 µM;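 also: cells exposed to compound for 24 h at 37 °C; nearly all actives have a fitted effect of over 60% in size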
# How it was run: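 LYMP2-008 lymphoblastoid cells (2500/well) plated 5 h, then treated 24 h at 37 C in complete medium. Viability read as intracellular ATP by CellTiter-Glo luminescence after 30 min at room temperature; AC50 from Hill fits.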
# [5] = molecular target: Estrogen receptor (Homo sapiens) (UniProt P03372); assay: qHTS assay for small molecule antagonists of estrogen receptor alpha signaling (AID 588513; active = well fitted curve in the direction sought with a large enough effect in the signal ratio, with a control signal flat, not every such curve was filed as active; the % refers to the signal ratio); conditions: ER-alpha-UAS-bla HEK293, beta-lactamase ratio, antagonist mode; series mostly up to 76.9 µM
# Chain of Estrogen receptor (Homo sapiens) (P03372 whole entry, looked up): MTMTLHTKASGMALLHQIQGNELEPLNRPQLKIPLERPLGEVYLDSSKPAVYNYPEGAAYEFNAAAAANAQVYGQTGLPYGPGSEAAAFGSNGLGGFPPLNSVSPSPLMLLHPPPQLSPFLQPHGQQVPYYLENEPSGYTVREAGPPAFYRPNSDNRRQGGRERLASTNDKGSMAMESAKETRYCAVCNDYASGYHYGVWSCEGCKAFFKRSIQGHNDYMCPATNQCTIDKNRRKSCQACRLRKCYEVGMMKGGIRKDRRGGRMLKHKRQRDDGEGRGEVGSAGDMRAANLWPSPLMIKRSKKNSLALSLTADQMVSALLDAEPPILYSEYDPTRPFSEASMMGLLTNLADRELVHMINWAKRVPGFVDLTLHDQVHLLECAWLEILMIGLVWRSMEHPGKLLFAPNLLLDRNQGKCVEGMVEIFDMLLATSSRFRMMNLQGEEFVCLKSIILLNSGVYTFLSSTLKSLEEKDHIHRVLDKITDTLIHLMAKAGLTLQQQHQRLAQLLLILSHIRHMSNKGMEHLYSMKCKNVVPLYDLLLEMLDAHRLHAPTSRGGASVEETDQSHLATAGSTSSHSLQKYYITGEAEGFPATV
# How it was run: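 ER-alpha-UAS-bla GripTite HEK 293 cells in medium with 2% charcoal/dextran-treated FBS were preincubated 4 h at 37 C, dosed with compound (1:2 titration), stimulated with 0.5nM 17-beta-estradiol for 18 h, then read by CCF4 beta-lactamase fluorescence.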
# [6] = molecular target: Estrogen receptor (Homo sapiens) (UniProt P03372); assay: qHTS assay for small molecule agonists of estrogen receptor alpha signaling (AID 588514; calls by dose curve; also: nearly all actives have a fitted effect of over 70% in size); conditions: ER-alpha-UAS-bla HEK293, beta-lactamase ratio, 18 h; series mostly up to 76.8 µM
# How it was run: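 ER-alpha-UAS-bla GripTite HEK293 cells, 5000/well in 2% charcoal/dextran-stripped FBS medium, treated with compound titrations 18 h at 37 C. CCF4 beta-lactamase read by fluorescence after 2 h RT; normalised to 20 nM 17-beta-estradiol (100%) and DMSO (0%), Hill fit for EC50 and efficacy.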
# [7] = molecular target: Vitamin D3 receptor (Homo sapiens) (UniProt P11473); assay: qHTS assay for small molecule antagonists of vitamin D receptor signaling (AID 588541; calls by dose curve;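 also: receptor activated by calcitriol during compound treatment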); conditions: HEK293T VDR-UAS-bla, beta-lactamase ratio, antagonist mode; series mostly up to 76.7 µM
# Chain of Vitamin D3 receptor (Homo sapiens) (P11473 whole entry, looked up): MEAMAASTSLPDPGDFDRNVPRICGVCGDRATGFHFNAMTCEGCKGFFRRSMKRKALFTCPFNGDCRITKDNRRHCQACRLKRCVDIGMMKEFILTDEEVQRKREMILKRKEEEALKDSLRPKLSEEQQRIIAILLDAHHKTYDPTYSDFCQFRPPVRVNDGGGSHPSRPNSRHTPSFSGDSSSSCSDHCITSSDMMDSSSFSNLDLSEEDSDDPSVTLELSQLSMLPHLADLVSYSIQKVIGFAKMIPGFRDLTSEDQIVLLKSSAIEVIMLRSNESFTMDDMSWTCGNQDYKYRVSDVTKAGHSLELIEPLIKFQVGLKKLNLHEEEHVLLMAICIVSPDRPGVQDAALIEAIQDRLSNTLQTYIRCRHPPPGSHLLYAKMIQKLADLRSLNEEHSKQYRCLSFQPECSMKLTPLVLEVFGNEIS
# How it was run: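 Antagonist-mode beta-lactamase reporter assay: HEK293T VDR-UAS-bla cells were exposed to titrated compound alongside 1-alpha,25-dihydroxyvitamin D3 at 3 nM final for 16 h. Values were normalized to the 50 nM agonist control and DMSO basal, with IC50 and efficacy from Hill equation fits.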
# [8] = molecular target: Vitamin D3 receptor (Homo sapiens) (UniProt P11473); assay: qHTS assay for small molecule agonists of vitamin D receptor signaling (AID 588543; calls by dose curve); conditions: HEK293T VDR-UAS-bla, beta-lactamase ratio, 16 h; series mostly up to 76.8 µM
# How it was run: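 GeneBLAzer VDR-UAS-bla HEK293T cells in 2% charcoal-stripped FBS medium were dosed with compound titrations for 16 h at 37 °C; CCF4 β-lactamase readout (405 nm ex, 460/530 nm em). EC50 and efficacy from Hill fits, normalized to 50 nM calcitriol (100%) and DMSO (0%).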
# [9] = qHTS assay for small molecule agonists of the antioxidant response element (ARE) signaling pathway (AID 651741; active = well fitted activation curve with a large enough effect in the signal ratio; the % refers to the signal ratio); conditions: HepG2 ARE-bla reporter, beta-lactamase FRET ratio, 16 h; series mostly up to 96 µM
# How it was run: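 Quantitative HTS in HepG2 cells stably expressing an ARE-beta-lactamase reporter; 16 h compound exposure at 37 C, followed by 2 h room-temperature incubation with LiveBLAzer B/G FRET substrate and fluorescence measurement.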
# [10] = qHTS assay for small molecule disruptors of the mitochondrial membrane potential - 5 hr assay (AID 651755; calls by dose curve; also: nearly all actives have a fitted effect of over 40% in size); conditions: JC-1-type ratio dye; series mostly up to 92.2 µM
# How it was run: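 HepG2, 2,000 cells/well, overnight attach; cpd or DMSO 5 hr, 37C/5% CO2; Mito-MPS 30 min 37C; fluor 490/535 + 540/590 nm.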
# [11] = molecular target: Tumor necrosis factor (Homo sapiens) (UniProt P01375); assay: qHTS assay to identify small molecules that stimulate Tumor Necrosis Factor-alpha (TNF-alpha) secretion (AID 651757; active = well fitted curve in the direction sought with a large enough effect in the signal ratio; the % refers to the signal ratio); conditions: Human cells, HTRF 665/615 ratio; series mostly up to 92.2 µM
# Chain of Tumor necrosis factor (Homo sapiens) (P01375 whole entry, looked up): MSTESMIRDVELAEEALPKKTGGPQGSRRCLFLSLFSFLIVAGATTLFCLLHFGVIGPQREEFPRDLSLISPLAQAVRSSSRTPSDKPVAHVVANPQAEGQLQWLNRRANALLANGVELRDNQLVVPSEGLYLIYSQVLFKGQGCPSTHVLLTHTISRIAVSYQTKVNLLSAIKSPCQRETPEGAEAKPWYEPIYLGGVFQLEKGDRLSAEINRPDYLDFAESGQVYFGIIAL
# How it was run: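 THP-1 cells (3000/well) exposed to compounds 17 hrs at 37 C. Secreted TNF-alpha detected by HTRF with cryptate- and XL665-labeled anti-TNF-alpha antibodies after 3 hr at room temperature.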
# [12] = molecular target: Nuclear receptor ROR-gamma (Homo sapiens) (UniProt P51449); assay: qHTS assay for small molecule antagonists of the retinoid-related orphan receptor gamma (ROR-gamma) signaling pathway (AID 651802); conditions: ROR-gamma antagonist cell reporter assay; series mostly up to 92.2 µM;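 also: luciferase reporter luminescence driven by ROR response element; nearly all actives have a fitted effect of over 60% in size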
# Chain of Nuclear receptor ROR-gamma (Homo sapiens) (P51449 whole entry, looked up): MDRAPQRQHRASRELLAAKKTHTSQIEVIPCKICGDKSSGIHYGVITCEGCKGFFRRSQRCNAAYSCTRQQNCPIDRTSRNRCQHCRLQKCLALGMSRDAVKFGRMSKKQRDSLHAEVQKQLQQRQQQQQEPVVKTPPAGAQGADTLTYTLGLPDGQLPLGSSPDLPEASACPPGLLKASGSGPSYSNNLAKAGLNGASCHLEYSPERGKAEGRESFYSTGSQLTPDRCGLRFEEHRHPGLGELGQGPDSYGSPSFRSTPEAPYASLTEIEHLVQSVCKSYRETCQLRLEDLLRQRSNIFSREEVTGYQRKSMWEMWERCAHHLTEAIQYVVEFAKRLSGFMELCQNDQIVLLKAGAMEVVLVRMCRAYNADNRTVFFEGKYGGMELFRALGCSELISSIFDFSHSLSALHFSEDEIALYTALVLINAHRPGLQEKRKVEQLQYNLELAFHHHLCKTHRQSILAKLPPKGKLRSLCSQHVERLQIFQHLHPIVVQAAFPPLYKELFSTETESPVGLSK
# How it was run: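 CHO cells with TET-inducible ROR-gamma and RORE-luciferase reporter, dosed then doxycycline-induced. After 16 h at 37C, One-Glo luminescence read; decreased signal indicates antagonism.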
# [13] = qHTS assay for small molecule agonists of the antioxidant response element (ARE) signaling pathway measured by Nrf2-dependant transcriptional activity - cell viability counter screen (AID 720653; active = well fitted curve in the direction sought with a large enough effect in the repeat runs; an effect the other way counts as inactive or inconclusive); conditions: ARE-bla HepG2 viability, CellTiter-Glo ATP luminescence, 16 h; max response: stronger effect = lower value
# How it was run: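 Cytotoxicity counter screen: intracellular ATP quantified by CellTiter-Glo luminescence in the same ARE-bla HepG2 plates, after 16 h compound exposure and a 2 h beta-lactamase substrate step.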
# [14] = qHTS assay for cell viability of the p53RE-bla HCT-116 cell line (AID 743292); conditions: p53RE-bla HCT-116 viability, ATP luminescence, 16 h; series mostly up to 95 µM; also: nearly all actives have a fitted effect of over 55% in size
# How it was run: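 CellSensor p53RE-bla HCT-116 cells (4,000/well) pre-incubated 5 h at 37 C, then exposed to compounds in DMSO for 16 h at 37 C. Viability read as ATP content by CellTiter-Glo luminescence after 30 min at room temperature.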
# [15] = qHTS assay for small molecule agonists of retinoid X receptor alpha signaling (AID 588544); conditions: HEK293T RXRa-UAS-bla, beta-lactamase reporter, 18 h; 530 nm emission
# [16] = molecular target: Thyroid hormone receptor beta (Homo sapiens) (UniProt P10828); assay: qHTS assay for small molecule antagonists of thyroid hormone receptor beta signaling (AID 588547; active = well fitted inhibition curve with a large enough effect in the signal ratio, with a control signal flat, not every such curve was filed as active; the % refers to the signal ratio;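 also: cells stimulated with 0.4 nM T3 agonist during compound exposure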); conditions: TR-UAS-bla HEK293, beta-lactamase ratio, antagonist mode, 18 h
# Chain of Thyroid hormone receptor beta (Homo sapiens) (P10828 whole entry, looked up): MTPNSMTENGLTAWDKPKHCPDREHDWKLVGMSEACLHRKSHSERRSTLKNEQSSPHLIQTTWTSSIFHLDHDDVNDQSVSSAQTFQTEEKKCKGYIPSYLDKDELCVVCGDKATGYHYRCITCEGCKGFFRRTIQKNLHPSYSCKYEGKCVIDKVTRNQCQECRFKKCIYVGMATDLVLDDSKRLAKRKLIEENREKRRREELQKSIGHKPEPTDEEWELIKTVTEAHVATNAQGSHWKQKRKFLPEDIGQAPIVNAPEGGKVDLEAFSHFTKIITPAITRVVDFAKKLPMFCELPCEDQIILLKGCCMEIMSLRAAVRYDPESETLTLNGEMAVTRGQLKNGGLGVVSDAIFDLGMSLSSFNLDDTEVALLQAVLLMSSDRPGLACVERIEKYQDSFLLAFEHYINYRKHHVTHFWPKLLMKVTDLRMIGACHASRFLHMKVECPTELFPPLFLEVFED
# How it was run: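 Inhibition of T3-driven (0.4nM final) beta-lactamase reporter activity was measured over 0.59 nM to 92 uM compound after 18 h at 37 C. The cells were GripTite HEK293 TR-UAS-bla in charcoal/dextran-stripped serum, with CCF4 ratio read-out and IC50 from Hill fits.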
# [17] = molecular target: Voltage-gated inwardly rectifying potassium channel KCNH2 (Homo sapiens) (UniProt Q12809); assay: qHTS Assay for Small Molecule Inhibitors of the Human hERG Channel Activity (AID 588834); conditions: U2OS BacMam hERG, FluxOR thallium flux fluorescence; series mostly up to 92.2 µM;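 also: top concentration of the series differs between compounds; lower thallium flux fluorescence means stronger hERG block; nearly all actives have a fitted effect of over 50% in size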
# Chain of Voltage-gated inwardly rectifying potassium channel KCNH2 (Homo sapiens) (Q12809 whole entry, looked up): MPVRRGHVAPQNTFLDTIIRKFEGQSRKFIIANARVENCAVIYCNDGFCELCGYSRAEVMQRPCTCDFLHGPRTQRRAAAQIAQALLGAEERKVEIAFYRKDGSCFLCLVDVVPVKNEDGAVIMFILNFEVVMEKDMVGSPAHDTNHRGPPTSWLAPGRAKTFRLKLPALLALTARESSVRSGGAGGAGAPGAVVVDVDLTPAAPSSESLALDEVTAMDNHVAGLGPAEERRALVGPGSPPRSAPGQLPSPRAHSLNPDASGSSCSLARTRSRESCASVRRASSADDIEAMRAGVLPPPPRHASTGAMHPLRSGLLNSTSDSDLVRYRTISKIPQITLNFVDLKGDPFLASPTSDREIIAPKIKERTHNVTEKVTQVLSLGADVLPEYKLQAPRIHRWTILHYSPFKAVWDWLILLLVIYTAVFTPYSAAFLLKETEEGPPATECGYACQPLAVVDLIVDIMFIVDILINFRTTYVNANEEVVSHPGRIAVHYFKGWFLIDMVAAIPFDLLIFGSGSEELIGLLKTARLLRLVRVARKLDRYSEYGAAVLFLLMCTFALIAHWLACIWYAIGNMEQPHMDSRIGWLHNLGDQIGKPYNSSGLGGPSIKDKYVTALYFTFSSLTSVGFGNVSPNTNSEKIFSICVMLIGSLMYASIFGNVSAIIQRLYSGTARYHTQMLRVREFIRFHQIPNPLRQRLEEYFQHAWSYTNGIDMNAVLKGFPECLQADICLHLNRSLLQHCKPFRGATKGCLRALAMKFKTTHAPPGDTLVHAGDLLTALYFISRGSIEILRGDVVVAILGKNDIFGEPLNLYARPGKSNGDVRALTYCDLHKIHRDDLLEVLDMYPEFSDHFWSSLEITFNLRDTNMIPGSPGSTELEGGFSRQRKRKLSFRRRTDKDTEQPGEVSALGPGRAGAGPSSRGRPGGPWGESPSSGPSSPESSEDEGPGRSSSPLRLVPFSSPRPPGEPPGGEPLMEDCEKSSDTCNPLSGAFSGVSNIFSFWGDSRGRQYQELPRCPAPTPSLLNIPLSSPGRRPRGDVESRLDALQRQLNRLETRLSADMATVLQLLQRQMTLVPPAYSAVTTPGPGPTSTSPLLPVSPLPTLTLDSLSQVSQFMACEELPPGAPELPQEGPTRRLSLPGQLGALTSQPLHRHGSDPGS
# How it was run: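 U2OS cells transduced with hERG via BacMam (MOI ~100), plated 2000/well, loaded with FluxOR thallium dye, compound ~10 min, then stimulation buffer; fluorescence decrease read kinetically; AC50 from Hill fits.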
# [18] = qHTS assay for small molecule antagonists of the retinoid-related orphan receptor gamma (ROR-gamma) signaling pathway - cell viability counter screen (AID 720652; active = well fitted curve in the direction sought with a large enough effect in the repeat runs; an effect the other way counts as inactive or inconclusive;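 also: compound exposure lasted 16 hr before ATP read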); conditions: RORgamma reporter cell line viability counter screen; series mostly up to 92.2 µM
# How it was run: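 CHO cells carrying TET-inducible ROR and RORE-luciferase reporter, plated 5 hr, then dosed with compound plus doxycycline. After 16 hr at 37 C, viability read as intracellular ATP by CellTiter-Glo luminescence.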
# [19] = molecular target: Nuclear receptor subfamily 1 group I member 2 (Rattus norvegicus) (UniProt Q9R1A7); assay: qHTS assay for small molecule activators of the rat pregnane X receptor (rPXR) signaling pathway (AID 651751; call rule not given here); conditions: rPXR reporter cells, luciferase (One-Glo), 24 h
# Chain of Nuclear receptor subfamily 1 group I member 2 (Rattus norvegicus) (Q9R1A7 whole entry, looked up): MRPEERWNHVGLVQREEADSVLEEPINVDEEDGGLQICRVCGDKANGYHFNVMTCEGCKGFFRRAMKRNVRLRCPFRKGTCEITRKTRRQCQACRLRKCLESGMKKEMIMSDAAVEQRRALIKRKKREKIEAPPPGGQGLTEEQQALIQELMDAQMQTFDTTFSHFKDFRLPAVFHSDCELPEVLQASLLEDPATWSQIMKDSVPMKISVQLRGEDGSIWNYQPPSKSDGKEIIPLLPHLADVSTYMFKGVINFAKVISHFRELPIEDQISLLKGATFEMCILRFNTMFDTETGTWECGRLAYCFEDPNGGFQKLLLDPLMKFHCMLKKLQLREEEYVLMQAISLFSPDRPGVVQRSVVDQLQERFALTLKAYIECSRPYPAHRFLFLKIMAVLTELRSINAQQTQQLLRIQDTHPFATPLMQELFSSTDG
# [20] = qHTS assay for small molecule activators of the human pregnane X receptor (PXR) signaling pathway (AID 720659; call rule not given here); conditions: DPX-2 HepG2 CYP3A4-luciferase, 24 h; series mostly up to 92.3 µM
smiles,measurement,setting,value
CO/N=C(/C(=O)N[C@@H]1C(=O)N2C(C(=O)O)=CCS[C@H]12)c1csc(N)n1,"activity, negative = inhibition",[1]; parasite line A,1.12% (inactive)
same,"activity, negative = inhibition",[1]; parasite line B,9.16% (inactive)
c1ccccc1,Potency,[2],inactive
same,Potency,[3],inactive
same,Potency,[4],inactive
same,Potency,[5],inactive
same,Potency,[6],inactive
same,outcome,[7],inactive
same,outcome,[8],inactive
same,Potency,[9],inactive
same,Potency,[10],inactive
same,outcome,[11],inactive
same,Potency,[12],inactive
same,max response,[13],-0.292% (inactive) [middle of 4 runs]
same,Potency,[14],inactive
COC(=O)c1ccc(C=O)cc1,Potency,[2],inactive
same,Potency,[3],inactive
same,Potency,[4],inactive
same,Potency,[5],inactive
same,Potency,[6],inactive
same,outcome,[7],inactive
same,outcome,[8],inactive
same,max response,[15],2.75% and 4.18%
same,activity change % (negative = inhibition),[16],3.66% (inactive)
same,Potency,[17],inactive
same,Potency,[9],inactive
same,Potency,[10],inactive
same,outcome,[11],inactive
same,Potency,[12],inactive
same,Potency,[18],inactive
same,max response,[13],-1.73% (inactive) and -0.32% (inactive)
same,Potency,[14],inactive
same,max response,[19],-0.798% (inactive) and -1.94% (inactive)
same,outcome,[20],inactive
COCC(=O)O,Potency,[2],inactive
same,Potency,[3],inactive
same,Potency,[4],inactive
same,Potency,[5],inactive
same,Potency,[6],inactive
same,outcome,[7],inactive
same,outcome,[8],inactive
same,max response,[15],0.473% and -13.2%
same,activity change % (negative = inhibition),[16],-5.02% (inactive) and -7.68% (inactive)
same,Potency,[17],inactive
same,Potency,[9],inactive
same,Potency,[10],inactive
same,outcome,[11],inactive
same,Potency,[12],inactive
same,Potency,[18],inactive
same,max response,[13],8.69% (inactive) and 6.89% (inactive)
same,Potency,[14],inactive
same,max response,[19],1.77% (inactive) and 0.862% (inactive)
C/C=C\c1ccc(OC)cc1,Potency,[2],inactive
same,Potency,[3],inactive
same,Potency,[4],inactive
same,max response,[15],-9.52%
same,activity change % (negative = inhibition),[16],20.9% (inactive)
same,Potency,[17],inactive
same,outcome,[11],inactive
same,Potency,[12],inactive
same,Potency,[18],inactive
same,max response,[13],-0.534% (inactive)
same,Potency,[14],inactive
same,"activity, negative = inhibition",[1]; parasite line A,-0.333% (inactive)
same,"activity, negative = inhibition",[1]; parasite line B,-2.16% (inactive)
same,max response,[19],5.64% (inactive)
same,outcome,[20],inactive
Cc1ccc([N+](=O)[O-])cc1N,Potency,[2],inactive
same,Potency,[3],inactive
same,Potency,[4],inactive
same,Potency,[5],inactive
same,Potency,[6],inactive
same,outcome,[7],inactive
same,outcome,[8],inactive
same,max response,[15],-6.56% and -2.61%
same,activity change % (negative = inhibition),[16],15.7% (inactive) and 9.17% (inactive)
same,Potency,[17],inactive
same,Potency,[10],inactive
same,outcome,[11],inactive
same,Potency,[12],inactive
same,Potency,[18],inactive
same,max response,[13],-2.84% (inactive) and 7.73% (inactive)
same,Potency,[14],inactive
same,max response,[19],0.691% (inactive) and 2.27% (inactive)
same,outcome,[20],inactive
COC(=O)c1ccc(C)cc1,Potency,[2],inactive
same,Potency,[3],inactive
same,Potency,[4],inactive
same,Potency,[5],inactive
same,outcome,[7],inactive
same,outcome,[8],inactive
same,max response,[15],8.76% and -8.45%
same,activity change % (negative = inhibition),[16],-22.1% (inactive) and -12.5% (inactive)
same,Potency,[17],inactive
same,Potency,[9],inactive
same,Potency,[10],inactive
same,outcome,[11],inactive
same,Potency,[12],inactive
same,Potency,[18],inactive
same,max response,[13],2.73% (inactive) and -0.323% (inactive)
same,Potency,[14],inactive
same,max response,[19],1.84% (inactive) and -0.952% (inactive)
same,outcome,[20],inactive
CC(C)(CO)C(O)C(=O)NCCCC(=O)O (stereo not given),Potency,[1]; parasite line A,0.0141 µM (active)
COc1c2ccoc2cc2oc(=O)ccc12,Potency,[2],inactive
same,Potency,[3],inactive
same,Potency,[4],inactive
same,Potency,[5],inactive
same,Potency,[6],inactive
same,outcome,[7],inactive
same,outcome,[8],inactive
same,activity change % (negative = inhibition),[16],16.2% (inactive)
same,Potency,[17],inactive
same,Potency,[10],inactive
same,outcome,[11],inactive
same,Potency,[12],inactive
same,Potency,[18],inactive
same,max response,[13],3.31% (inactive)
same,Potency,[14],inactive
same,max response,[19],2.12% (inactive)
same,outcome,[20],inactive
CC1(C)CC(N=C=O)CC(C)(CN=C=O)C1 (stereo not given),Potency,[2],inactive
same,Potency,[3],inactive
same,Potency,[4],inactive
same,Potency,[5],inactive
same,Potency,[6],inactive
same,outcome,[7],inactive
same,outcome,[8],inactive
same,max response,[15],0.0281% and -13.4%
same,activity change % (negative = inhibition),[16],2.27% (inactive) and 3.24% (inactive)
same,Potency,[17],inactive
same,Potency,[9],inactive
same,Potency,[10],inactive
same,outcome,[11],inactive
same,Potency,[12],inactive
same,Potency,[18],inactive
same,max response,[13],6.59% (inactive) and -15.1% (inactive)
same,Potency,[14],inactive
same,max response,[19],1.05% (inactive) and -0.823% (inactive)
same,outcome,[20],inactive
